# Substitutions are numbered along the chain they refer to.
# Legend:
# Assay in all cases: yeast three-hybrid, YBZ-1, SC-Leu-His + 0.5 mM 3-AT, 4 days
# Details in all cases: tags: N-Gal4 AD-HA kept; label: inside an RPR1-promoter hybrid RNA with tandem MS2 sites; ssRNA
# [1] = target: PUM1 PUF domain R1-RTE (Homo sapiens, UniProt Q14671 828-1176, S863R;R864T;Q867E)
# Method in brief: (§1)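 Pumilio-1 PUF domain libraries, randomized at the three base-contacting residues of each repeat, were co-expressed with matching RNA elements from a centromeric plasmid in strain YBZ-1, which carries a LexA–MS2 coat fusion and a HIS3 reporter. Transformants grew for four days on SC-Leu (input) or on SC-Leu-His + 0.5 mM 3-AT (selection), and the repeat regions were PCR-amplified and Illumina-sequenced. The interaction score is the log change in variant frequency from input to selection. That logarithm is base 2, with a pseudocount of 1 where a variant was absent.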
# [2] = target: PUM1 PUF domain R2-LWM (Homo sapiens, UniProt Q14671 828-1176, N899L;Y900W;Q903M)
# Method in brief: as §1
# [3] = target: PUM1 PUF domain R5-WWA (Homo sapiens, UniProt Q14671 828-1176, C1007W;R1008W;Q1011A)
# Method in brief: as §1
# [4] = target: T1, PUM1 PUF domain R6-HFW (Homo sapiens, UniProt Q14671 828-1176, N1043H;Y1044F;Q1047W)
# T1 sequence: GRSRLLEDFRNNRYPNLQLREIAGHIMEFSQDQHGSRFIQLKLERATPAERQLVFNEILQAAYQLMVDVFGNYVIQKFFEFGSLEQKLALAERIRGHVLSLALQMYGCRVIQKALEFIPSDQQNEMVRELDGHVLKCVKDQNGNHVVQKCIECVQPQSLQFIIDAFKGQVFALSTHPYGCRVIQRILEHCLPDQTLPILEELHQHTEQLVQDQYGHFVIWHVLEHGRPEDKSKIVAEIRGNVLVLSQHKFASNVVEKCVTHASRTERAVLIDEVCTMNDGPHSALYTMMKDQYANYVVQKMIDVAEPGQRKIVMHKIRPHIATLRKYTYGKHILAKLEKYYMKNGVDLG
# Method in brief: as §1
# [5] = target: PUM1 PUF domain R8-LRR (Homo sapiens, UniProt Q14671 828-1176, N1122L;Y1123R;Q1126R)
# Method in brief: as §1
# [6] = target: T2, PUM1 PUF domain R6-RHG (Homo sapiens, UniProt Q14671 828-1176, N1043R;Y1044H;Q1047G)
# T2 sequence: T1 sequence with H216R, F217H, W220G
# Method in brief: as §1
# [7] = target: T3, PUM1 PUF domain R6-SWH (Homo sapiens, UniProt Q14671 828-1176, N1043S;Y1044W;Q1047H)
# T3 sequence: T1 sequence with H216S, F217W, W220H
# Method in brief: as §1
# [8] = target: PUM1 PUF domain R4-VWK (Homo sapiens, UniProt Q14671 828-1176, N971V;H972W;Q975K)
# Method in brief: as §1
# [9] = target: PUM1 PUF domain R8-RPR (Homo sapiens, UniProt Q14671 828-1176, N1122R;Y1123P;Q1126R)
# Method in brief: as §1
# [10] = target: PUM1 PUF domain R8-GYK (Homo sapiens, UniProt Q14671 828-1176, N1122G;Q1126K)
# Method in brief: as §1
sequence,measurement,setting,value
GGCUAGAACUAGUGGAUCCCCCGGCGCCCGGCGGCUCGAGCCCGGGUAAGUGUAAAUUGUCUGCAUGCCGCCGGGCGCCAUGCCUGCAGGUCGACUCUAGAAAACAUG,binding signal,[1],2.65 log2 enrichment (interaction score)
GGCUAGAACUAGUGGAUCCCCCGGCGCCCGGCGGCUCGAGCCCGGGUAAGUGUAAAAAGUCUGCAUGCCGCCGGGCGCCAUGCCUGCAGGUCGACUCUAGAAAACAUG,binding signal,[2],7 log2 enrichment (interaction score)
GGCUAGAACUAGUGGAUCCCCCGGCGCCCGGCGGCUCGAGCCCGGGUAAGUGUGAAUAGUCUGCAUGCCGCCGGGCGCCAUGCCUGCAGGUCGACUCUAGAAAACAUG,binding signal,[3],2.58 log2 enrichment (interaction score)
GGCUAGAACUAGUGGAUCCCCCGGCGCCCGGCGGCUCGAGCCCGGGUAAGUGUAAAUAGUCUGCAUGCCGCCGGGCGCCAUGCCUGCAGGUCGACUCUAGAAAACAUG,binding signal,[4],3.2 log2 enrichment (interaction score)
same,binding signal,[5],2.35 log2 enrichment (interaction score)
same,binding signal,[6],2.33 log2 enrichment (interaction score)
GGCUAGAACUAGUGGAUCCCCCGGCGCCCGGCGGCUCGAGCCCGGGUAAGUGUAAAUGGUCUGCAUGCCGCCGGGCGCCAUGCCUGCAGGUCGACUCUAGAAAACAUG,binding signal,[1],0.93 log2 enrichment (interaction score)
GGCUAGAACUAGUGGAUCCCCCGGCGCCCGGCGGCUCGAGCCCGGGUAAGUGAAAAUAGUCUGCAUGCCGCCGGGCGCCAUGCCUGCAGGUCGACUCUAGAAAACAUG,binding signal,[7],2.64 log2 enrichment (interaction score)
GGCUAGAACUAGUGGAUCCCCCGGCGCCCGGCGGCUCGAGCCCGGGUAAGUGUACAUAGUCUGCAUGCCGCCGGGCGCCAUGCCUGCAGGUCGACUCUAGAAAACAUG,binding signal,[8],5.63 log2 enrichment (interaction score)
GGCUAGAACUAGUGGAUCCCCCGGCGCCCGGCGGCUCGAGCCCGGGUAAGCGUAAAUAGUCUGCAUGCCGCCGGGCGCCAUGCCUGCAGGUCGACUCUAGAAAACAUG,binding signal,[5],3.25 log2 enrichment (interaction score)
same,binding signal,[9],2.38 log2 enrichment (interaction score)
same,binding signal,[10],4.76 log2 enrichment (interaction score)

# Reference: paper PMC8384837, “Expanding the binding specificity for RNA recognition by a PUF domain”
